HCT116 bCat-KO – primary screen for growth suppressors in beta-catenin knockout HCT116 cells (colon tumor, human); 1.5% of 140,000 active; viability, % at 10 µM; AID 818, 2007; HCT116 beta-catenin knockout viability, CellTiter-Glo, 60 h; active compounds read low;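 active = viability at or under a set limit, the compound median less 4 SD, cut at about 6% in these data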;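 also: 0% = Hyamine 1622 control at 20 µM and 100% = untreated cell control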
INS promoter inh – inhibitors of insulin promoter-driven GFP, primary screen, imaging, TRM-6 cells (human fetal islet line), eGFP reporter, cell count | reporter expression induced with tamoxifen | inhibition, % at 2 µM | 0.9% of 130,000 active;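 active = inhibition above the mean plus 3 SD, with well images judged a real hit on visual review, cut at about 60% in these data, passing the limit was not always enough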
Autophagy HCS – autophagy modulators in MEF cells, primary screen, imaging, high-content, MEF GFP-LC3; AID 463193, 2010; calls only at 10 µM (by protocol); MEF GFP-LC3 puncta imaging; test concentration mostly 10 µM; 0.98% of 190,000 active;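 active = percentage of spot-positive cells more than 3 SD above its plate mean, without a fluorescence outlier flag or 80% toxicity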;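 also: spot-positive cell cutoff set from DMSO-treated cells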
HCT116 PTEN-null – growth suppression of PTEN-null HCT116, primary screen, cell-based, CellTiter-Glo | HCT116 PTEN-null viability, 60 h; active compounds read low | viability, % at 10 µM | 1.2% of 140,000 active;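 active = viability at or below a set limit, 4 SD under the median of all tested compounds, cut at about 3.7% in these data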;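 also: PTEN knockout HCT116 line with beta catenin targeted HCT116 as companion control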
L major viab – Leishmania major promastigote growth inhibition, primary screen; Leishmania major promastigotes, resazurin fluorescence viability; inhibition, % at 10 µM; 9% of 200,000 active; in the data active = inhibition above about 50%;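 also: promastigotes grown with compound for 44 hours at 28 °C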
Insulin prom up – insulin promoter activators in MIN6 cells, imaging, high-content screening, mouse beta cells; MIN6 insulin promoter-GFP reporter; active compounds read high; z-score at 5 µM; 0.3% of 190,000 active;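 active = z-score above 3 at 5 µM with at least 500 cells counted in the well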
An asterisk follows results filed as active; i = inactive; ? = inconclusive; . = no result shown; + = active, no number. An excerpt weighted towards active compounds, which were near 9.6% of everything screened.

SMILES | HCT116 bCat-KO | INS promoter inh | Autophagy HCS | HCT116 PTEN-null | L major viab | Insulin prom up
OC(COc1ccc2ccccc2c1Cl)CN1CCOCC1 (centres undefined) | 94 | -29 | i | 102 | 92* | -0.1
C(=N\Nc1nc(-c2ccccc2)cs1)/c1ccco1 | 66 | . | i | 79 | 3 | 0.14
N=c1n(Cc2ccccc2)c2ccccc2n1CC(O)c1ccco1 (centres undefined) | 74 | 0 | i | 69 | 89* | -0.6
C/C(=N\NC(=O)c1cc(-c2cccc([N+](=O)[O-])c2)n[nH]1)c1ccccc1O | 9 | . | i | 2.9* | -9 | 0.16
NNc1nc2ccc(F)cc2s1 | 86 | -7 | i | 90 | 96* | -0.1
Cc1c2ccccc2nc2c(F)c(N(C)C)c(F)c(F)c12 | 46 | -176 | + | 45 | 8 | 1.9
O=C1C(Cl)=C(N2CCN(c3ccccc3[N+](=O)[O-])CC2)C(=O)c2ccccc21 | 0.9* | 50 | i | 1.2* | 100* | ?
CCCn1c(SCC(=O)NCc2ccc(F)cc2)n[nH]c1=O | . | -32 | i | . | -9 | -1.1
CNc1nc(SCc2ccccc2Cl)nc2c1CCCC2 | 72 | . | i | 59 | 88* | -0.04
O=C1OCC(CO)(CO)N=C1NNc1cc(Cl)ccc1Cl | 97 | -32 | i | 98 | 97* | .
CCN(CCO)C1CC(=O)N(c2ccccc2C)C1=O (centres undefined) | 106 | -84 | i | 116 | 60* | -0.37
COc1ccc(-c2nnc(Nc3ccc(OC)c(C(=O)N4CCCCC4)c3)c3ccccc23)cc1 | 85 | . | i | 79 | 53* | -0.71
COc1ccc(/C=C2\CCCC3C2=NN(C(=O)c2ccco2)C3c2ccc(OC)c(OC)c2)cc1OC (centres undefined) | 5.6* | . | i | 2.5* | 29 | -1.5
NC(=O)N/N=C/c1cc(Br)ccc1OCC(=O)NCc1ccccc1 | 91 | -22 | i | 89 | -4 | 0
O=C1CCCN1CCCN=c1c([N+](=O)[O-])nn(-c2ccc(Cl)cc2)n1O | . | . | i | . | 73* | -2.2
O=C(Nc1ccccn1)c1ccc(S(=O)(=O)c2ccc(Cl)cc2)cc1 | . | 3 | i | . | 76* | .
O=C(Nc1ccc2c(c1)CCC2)c1ccccc1 | 66 | . | i | 63 | -1 | -0.91
O=C(CSc1nnc(-c2ccc(Cl)cc2)n1Cc1ccco1)c1cccs1 | 88 | . | i | 77 | 80* | 0.17
CCOC(=O)c1cccc2c1-c1ccccc1/C2=N/O | 100 | . | i | 95 | 19 | 0.46
CCOC(=O)N1CCN(CC(O)COCCC23CC4CC(CC(C4)C2)C3)CC1 (centres undefined) | 83 | 4 | i | 76 | 87* | -2
COc1ccc(OC)c(C2=Nn3c(nnc3C3CCCCC3)SC2)c1 | 64 | 4 | i | 72 | 10 | -6.5
Cc1ccc(NC(=S)N(CCN(C)C)Cc2cc3cc(C)cc(C)c3[nH]c2=O)cc1 | 46 | 30 | i | 59 | 79* | 0.54
CCc1cccc(NC(=O)CCCCCC2NC(=O)NC2C)c1 (centres undefined) | . | 20 | i | . | -6 | -0.1
COc1cc(C=C(c2nc3ccccc3s2)c2nc3ccccc3s2)cc(OC)c1O | 69 | -32 | i | 56 | 95* | -1.1
S=c1[nH]nc(-c2cccnc2)n1C1CCCCC1 | 98 | 11 | i | 101 | 53* | 0.26
SMILES | HCT116 bCat-KO | INS promoter inh | Autophagy HCS | HCT116 PTEN-null | L major viab | Insulin prom up
O=C(NC(=S)NCCN1CCOCC1)c1ccccc1 | 98 | . | i | 103 | -3 | -0.18
Fc1cccc(Cl)c1Cn1nnc(-c2ccc(N3CCOCC3)cc2)n1 | 96 | 42 | i | 94 | 1 | 0.6
CN1CCN(Cc2nc(Cc3ccccc3)no2)CC1c1ccccc1 (centres undefined) | . | . | i | . | -2 | 0.67
CCCCOC(=O)c1ccc(NC(=O)CSc2nncn2C)cc1 | 97 | . | i | 91 | -4 | 0.69
COc1ccc(-n2nc([N+](=O)[O-])c(=NCc3ccc4c(c3)OCO4)n2O)cc1 | 90 | 15 | i | 99 | 97* | -0.56
C=CCSc1ncc(C(=O)OCC)c(N)n1 | . | 100* | i | . | 5 | 0.22
C/C(=N\NC(=S)Nc1cc(S(=O)(=O)N2CCOCC2)ccc1Cl)c1ccc(N2CCOCC2)cc1 | . | . | . | . | . | -1.3
O=C(NNS(=O)(=O)c1cccc(Cl)c1Cl)c1cccc(S(=O)(=O)N2CCOCC2)c1 | 96 | -67 | i | 98 | -4 | 1.5
CCOC(=O)c1cn(CC)c2cc(N3CCOCC3)c(F)cc2c1=O | 97 | -21 | i | 106 | -3 | .
O=C(Nc1ccon1)c1sc2cc(F)ccc2c1Cl | 87 | 8 | + | 91 | 1 | -0.17
CC(C)(C)NC(=O)CN1CCC(O)(c2ccccc2)CC1 | 100 | -9 | i | 98 | -1 | 0.19
CC(/C=N/n1c(-c2ccco2)n[nH]c1=S)=C\c1ccco1 | 95 | . | i | 86 | -6 | -0.27
COc1ccc(Nc2ncnc3c2cnn3Cc2ccc(C)cc2)cc1 | 85 | 3 | i | 75 | 90* | 0.61
COc1ccc(CCNC(=O)C2CCC(CNS(=O)(=O)c3ccccc3)CC2)cc1OC (centres undefined) | . | 33 | i | . | 2 | -0.19
O=P(c1ccccc1)(c1ccccc1)N(c1ccccc1)c1ccccc1 | 43 | -24 | i | 45 | 65* | -0.14
O=C(CSc1nnc(-c2ccncc2)n1Cc1ccco1)Nc1nc(-c2ccccc2)cs1 | 14 | -11 | + | 13 | 28 | -0.38
CCOC(=O)c1c(NC(=O)C2COc3ccccc3O2)sc2c1CCN(Cc1ccccc1)C2 (centres undefined) | 38 | . | i | 52 | 58* | -1.4
COc1ccc(C2=NCC(CSc3nccc(=O)[nH]3)S2)cc1 (centres undefined) | 97 | 86* | i | 95 | -8 | .
Cn1c(=O)n(Cc2ccccc2)c(=O)c2c1nc1n2CCCN1CCc1ccccc1 | 31 | -66 | i | 24 | 100* | -1.2
O=S(=O)([N-]c1nc2ccccc2nc1-[n+]1ccccc1)c1ccccc1 | 98 | . | i | 108 | 4 | -0.05

Source: PubChem (several laboratories)
